# Assay outcomes from PubChem BioAssay.
# Sampled rows, rich in hits. Any-hit rate of the full collection: about 12%.
# BAZ2B block: qHTS Assay for Inhibitors of BAZ2B | Bromodomain adjacent to zinc finger domain protein 2B (Homo sapiens), Q9UIF8 | AlphaScreen BAZ2B-H3K14Ac peptide displacement | Potency, µM (highest dose often 114 µM), most hits filed as inhibitors | 4.4% of 360,000 active | AID 504333, 2011; also: nearly all actives have a fitted effect of over 60% in size
#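 BAZ2B 50 nM plus b-H3(5-23)K14Ac 50 nM, PBS pH 7.4/0.01% Tween-20, 30 min RT; compound added (max 110 uM), 30 min RT; streptavidin donor/Ni-chelate acceptor beads 10 ug/mL final, 20 min dark; AlphaScreen read.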
# G9a inh: qHTS Assay for Inhibitors of Histone Lysine Methyltransferase G9a | Potency, µM (titrated, usually from 102 µM), hits mostly inhibitors | Histone-lysine N-methyltransferase EHMT2 (Homo sapiens), Q96KQ7 | G9a H3K9 monomethylation, AlphaScreen, 2 h | 8.8% of 350,000 active; also: nearly all actives have a fitted effect of over 75% in size
# Target sequence (Q96KQ7 913-1193 limits assumed): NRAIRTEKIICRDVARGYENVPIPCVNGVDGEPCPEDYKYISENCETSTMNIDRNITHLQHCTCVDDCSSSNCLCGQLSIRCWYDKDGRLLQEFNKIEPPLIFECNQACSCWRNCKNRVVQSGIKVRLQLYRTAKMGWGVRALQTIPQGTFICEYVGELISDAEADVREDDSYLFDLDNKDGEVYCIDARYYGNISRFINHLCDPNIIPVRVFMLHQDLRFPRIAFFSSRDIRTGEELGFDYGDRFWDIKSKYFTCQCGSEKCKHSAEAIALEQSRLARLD
#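 Enzyme 20 nM + cpd, 15 min RT; add b-H3K9 pep 500 nM / SAM 20 uM; 2 h RT; anti-H3K9me1 Ab 0.5 ug/mL + SA donor / anti-rabbit acceptor beads 20 ug/mL each, 10 min; AlphaScreen read.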
# HP1b chromo inh: HTS for Inhibitors of HP1-beta Chromodomain Interactions with Methylated Histone Tails | AID 540317, 2011 | Potency, µM (titrated, usually from 114 µM), usual class: inhibitors | AlphaScreen HP1-beta / biotin-H3K9me3 peptide binding | 0.56% of 390,000 active; also: nearly all actives have a fitted effect of over 70% in size
# Target sequence (P83916 whole entry, looked up): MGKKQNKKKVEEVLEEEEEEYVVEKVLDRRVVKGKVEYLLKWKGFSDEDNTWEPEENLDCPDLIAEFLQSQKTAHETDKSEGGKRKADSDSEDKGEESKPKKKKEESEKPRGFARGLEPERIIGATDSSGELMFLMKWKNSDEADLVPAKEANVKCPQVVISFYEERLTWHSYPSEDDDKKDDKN
#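 Compound inhibition of the preformed complex between 50 nM HP1-beta and 50 nM biotinylated H3K9me3 peptide was read by AlphaScreen. Buffer was PBS pH 7.4 with 0.01% Tween-20. Incubations ran 30 min at room temperature, with 10 ug/mL donor/acceptor beads.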
# PLK1 PBD inh: qHTS for Inhibitors of PLK1-PDB (polo-like kinase 1 - polo-box domain): Primary Screen; 2.8% of 360,000 active; Plk1 PBD binding of FITC phosphopeptide, fluorescence polarization; Potency, µM, usual class: inhibitors; AID 720504, 2013; also: series mostly up to about 57 µM; nearly all actives have a fitted effect of over 65% in size
# JMJD2A Tudor: qHTS Assay for Inhibitors of JMJD2A-Tudor Domain. 4.4% of 390,000 active. AID 504339, 2011. Lysine-specific demethylase 4A (Homo sapiens), O75164. Potency, µM (titrated, usually from 114 µM), most hits filed as inhibitors. AlphaScreen JMJD2A-Tudor / H3K4me3 peptide binding; also: nearly all actives have a fitted effect of over 50% in size
# Sfp PPTase inh: qHTS Assay for Inhibitors of Bacillus subtilis Sfp phosphopantetheinyl transferase (PPTase); 3.5% of 310,000 active; Potency, µM, actives largely listed as inhibitors; Biochemical Sfp PPTase activity, qHTS; 4'-phosphopantetheinyl transferase ffp (Bacillus subtilis), Q9F4F7;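 also: the enzyme is Sfp with the accession as filed and its product quenches rhodamine fluorescence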
#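 With Hepes-Na pH 7.6 buffer containing 10 mM MgCl2, Sfp (15 nM) modified BHQ-2-YbbR (12.5 uM) using rhodamine-CoA (5 uM). Two reads 30 minutes apart at 525/598 nm yielded each well's rate.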
# Numbers stand for hits; i = inactive; ? = inconclusive; nt = no result given; [ ] = remark or other dose. Calls follow the shape of the dose curve; as a rule, active = well fitted curve in the direction sought with a large enough effect; inconclusive = small, poorly fitted or top-dose-only effect, or another doubt; inactive = no such curve, though single readings can be large; an effect the other way counts as inactive or inconclusive.
SMILES,BAZ2B block,G9a inh,HP1b chromo inh,PLK1 PBD inh,JMJD2A Tudor,Sfp PPTase inh
O=C1NC(c2ccccc2Br)=N/C1=C\c1ccco1,i,44.7µM,i,i,?,?
O=C(N/N=C/c1ccc[nH]1)c1ccc(Cl)cc1,i,i,i,i,i,i
O=C(Nc1ccc(OC(F)F)cc1)c1cc(S(=O)(=O)N2CCOCC2)ccc1N1CCCC1,nt,nt,i,i,i,nt
Cc1nc2ccccc2c(=O)n1/N=C/c1c(O)ccc2oc3c(c12)CCCC3,i,i[2.33 µM],i,i,?,22.4µM
COc1ccccc1-n1c(CCn2nc(C)c(Br)c2C)n[nH]c1=S,i,1.12µM,i,i,7.08µM,?
Cc1ccc(/C=N/n2c(-c3ccc(Cl)cc3)n[nH]c2=S)o1,i,nt,i,i,?,i
C=CCn1c(C)cc(C(=O)CSc2ccc(NC(C)=O)cc2)c1C,?,?,i,i,i[11.4 µM],i
C=CCOC(=O)N[C@@H](c1ccc(Br)cc1)C(C(C)=O)C(C)=O,nt,nt,nt,nt,nt,i
CC(C)Cn1c(-c2ccncc2)n[nH]c1=S,?,7.1µM,i,i,20µM,?
COc1ccccc1NC(=O)Nc1nc(CC(=O)Nc2cc(F)ccc2F)cs1,i,32µM,i,i,i,nt
Cc1ccc(/C=C2\SC(N3CCCCC3)=NC2=O)cc1,i,i,i,24µM,?,i
CC(/C=C1\SC(=S)N(CCC(=O)Nc2cccc(C(=O)O)c2)C1=O)=C\c1ccccc1,56.2µM,44.7µM,70.8µM,23.8µM,?,i
COc1cc(/C=N/n2c(C)nc3ccccc3c2=O)cc(OC)c1O,i,12.6µM,i,i,i,i
CCOC(=O)CNC(=S)n1ncnc1N,?,i,i,i,?,?
N#C/C(=C/c1cn(-c2ccccc2)nc1-c1cccc(S(=O)(=O)N2CCCC2)c1)C(=O)NCc1ccco1,i,50.1µM,i,?,i,i
Cc1ccc(CNC(=O)Cn2c(=O)n(-c3ccc(C)cc3)c(=O)c3c2c2cc(C)ccc2n3C)cc1,i,i,i,nt,i,nt
COc1ccc(CCN2C(=O)C3C(C2=O)C2C=CC3C23CC3)cc1OC (stereo not given),nt,i,i,23.8µM,?,i
Cc1ccc(NC(=S)N2CCN(Cc3ccccc3)CC2)cc1,i,i,i,i,i,i
C=CCOC(=O)C(=O)/C=C/c1csc2ccccc12,?,?,i,?,?,39.8µM
Cn1ccnc1SCC(=O)Nc1sccc1C#N,i,i,i,i,i,79µM
COc1ccc(C=O)cc1CSc1ccccn1,i,nt,i,23.8µM,i,i
Cc1ccccc1S(=O)Cc1ccc(C(=O)NC2CCCCCC2)o1 (stereo not given),nt,i,i,nt,i,nt
Cc1ccc(-c2nc3ncccn3c2Nc2ccc3c(c2)OCCO3)o1,?,?,i,i,?,44.7µM
O=C(CSc1nnc(NC(=O)c2ccccc2F)s1)NCC1CCCO1 (stereo not given),i,14µM,i,?,?,50µM
O=c1c2cn[nH]c2[nH]c(=S)n1-c1ccccc1Cl,i,45µM,i,i,i,56µM
SMILES,BAZ2B block,G9a inh,HP1b chromo inh,PLK1 PBD inh,JMJD2A Tudor,Sfp PPTase inh
CCOC(=O)C1=C(C)OC(N)=C(C#N)C1c1c(C)nn(-c2ccccc2)c1Cl (stereo not given),i,?,i,i,?,56.2µM
CN(Cc1cccc(F)c1)CC(O)COCc1ccccc1Cl (stereo not given),nt,56µM,?,i,22µM,i
CC1=Nn2c(nnc2-c2ccc(F)cc2)SC1,i,?,i,i,i,i
O=C(CSc1ncn[nH]1)c1ccc(OC(F)F)cc1,i,25µM,i,i,i,i
CCCC(=O)Nc1c2c(nn1-c1ccc(C)cc1C)CSC2,i,22.4µM,i,i,i,?
O=C(COc1ccc(/C=N/NS(=O)(=O)c2ccccc2)cc1)NCc1ccccc1,i,i[12.7 µM],i,i,i,i
Cc1ccc(S(=O)(=O)N2CCOCC2)cc1NC(=O)CSc1nnc(COc2ccccc2F)n1N,nt,nt,i,i,i,nt
CC(O)c1cccc(-c2ccc(CN3C[C@]4(CO)O[C@@H](CO)C[C@@H]4S3(=O)=O)cc2)c1 (stereo not given in full),nt,nt,i,27µM,i,nt
Cc1cc(C(=O)Nc2ccc3[nH]ccc3c2)no1,i,i,i,i,i,i
CCOC(=O)C1CCN(c2cc(C)nc3c(-c4ccccc4OC)c(C)nn23)CC1,i,i,i,nt,i,nt
CCC(=O)Nc1nc(C)c(-c2csc(Nc3ccccn3)n2)s1,40µM,40µM,i,i,?,?
CCOc1ccccc1C1C(C(=O)Nc2ccccc2)=C(C)Nc2nc(SCC(=O)c3ccc(C)cc3)nn21 (stereo not given),i,i,i,nt,i,nt
C/C(=N\NC(=O)c1cc(C2CC2)nc2ccccc12)c1ccc(O)cc1O,3.55µM,i,i,i,i,i
COc1cccc(C(=O)NCC2(c3ccccc3)CCCC2)c1OC,i,i,i,i,i,i
N#Cc1cc2c(nc1SCC(N)=O)CCCCC2,i,79.4µM,i,?,i,i
Cc1ccccc1-n1c(-c2csc3ccccc23)n[nH]c1=S,i,2µM,i,i,?,i
CCc1ccc(NC(=O)C2CCN(S(=O)(=O)c3c(C)noc3/C=C/N(C)C)CC2)cc1,i,i[0.0925 µM],i,i,i,i
Cc1cccc(C)c1NS(=O)(=O)c1ccc(F)cc1,i,i,i,?,i[11.4 µM],i
COc1ccccc1NS(=O)(=O)NC(=O)c1c(C)[nH]c2ccccc12,?,?,i,i,i,i
O=C(NCc1ccccn1)C1CCCCC1,i,i,i,i,i,i
Cc1ccc2c(c1)Oc1ccc([N+](=O)[O-])cc1C(=O)N2,i,i,i,i,i,i
COc1cc(/C=C2\CCOC2=O)cc(OC)c1OC,i,i,i,i,i,i
Cc1cc(C(=O)COC(=O)c2nccnc2N)c(C)n1C,nt,i,i,i,i,i
COc1cc(C)ccc1Oc1ccc([N+](=O)[O-])cc1,nt,nt,i,i,i,nt
COc1ccc(CNC(=O)c2cncc(Br)c2)cc1,i,i,i,i,i,i
COCCOC(=O)C(CC(=O)O)NCc1ccco1 (stereo not given),i,nt,i,i,?,?
CCCCc1ccc(NC(=O)Cn2cnc3c2c(=O)n(C)c(=O)n3C)cc1,i,i,i,nt,i,nt
